# Measurements published in the supplement of paper PMC8728848.
# This is one part of a sample in which the strongest signals are shown more often than they occur.
# B1: L-Selectin (Homo sapiens), P14151 (protein)
# chain: MIFPWKCQSTQRDLWNIFKLWGWTMLCCDFLAHHGTDCWTYHYSEKPMNWQRARRFCRDNYTDLVAIQNKAEIEYLEKTLPFSRSYYWIGIRKIGGIWTWVGTNKSLTEEAENWGDGEPNNKKNKEDCVEIYIKRNKDAGKWNDDACHKLKAALCYTASCQPWSCSGHGECVEIINNYTCNCDVGYYGPQCQFVIQCEPLEAPELGTMDCTHPLGNFSFSSQCAFSCSEGTNLTGIEETTCGPFGNWSSPEPTCQVIQCEPLSAPDLGIMNCSHPLASFSFTSACTFICSEGTELIGKKKTICESSGIWSNPSPICQKLDKSFSMIKEGDYNPLFIPVAVMVTAFSGLAFIIWLARRLKKGKKSKRSMNDPY
# What was measured:
# Experiment in all cases: glycan array binding signal (z-score within array); higher = stronger binding
# Details in all cases: glycan notation: IUPAC condensed, linker removed
# [1] = target: Fuc(a1-2)Gal(b1-3)[Fuc(a1-4)]GlcNAc
# Procedure, shortened: (§1)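 Glycan array data were curated from 3228 arrays in the Consortium for Functional Glycomics database and kept only where the protein sequence was available. Glycan names were converted to IUPAC-condensed notation, and columns mapping to the same glycan were averaged. The binding signal is a within-array Z-score, averaged across arrays of the same protein sequence at different concentrations or buffers and across linkers. Negative Z-scores can be read as non-binding.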
# [2] = target: Fuc(a1-3)[Gal(b1-4)]Glc6S
# Procedure, shortened: as §1
# [3] = target: Fuc(a1-3)[Gal(b1-4)]GlcNAc(b1-4)Gal(b1-4)[Fuc(a1-3)]GlcNAc
# Procedure, shortened: as §1
# [4] = target: Fuc(a1-3)[Gal3S(b1-4)]Glc6S
# Procedure, shortened: as §1
# [5] = target: Fuc(a1-3)[Gal3S(b1-4)]GlcNAc6S
# Procedure, shortened: as §1
# [6] = target: Gal(a1-6)Glc
# Procedure, shortened: as §1
# [7] = target: Gal(b1-3)Gal
# Procedure, shortened: as §1
# [8] = target: Gal(b1-4)Glc6S
# Procedure, shortened: as §1
# [9] = target: Gal(b1-4)GlcNAc(b1-3)Gal(b1-4)[Fuc(a1-3)]GlcNAc(b1-3)Gal(b1-4)[Fuc(a1-3)]GlcNAc
# Procedure, shortened: as §1
# [10] = target: Gal(b1-4)GlcNAc(b1-6)Gal(b1-4)GlcNAc
# Procedure, shortened: as §1
# [11] = target: Gal3S(b1-3)GlcNAc
# Procedure, shortened: as §1
# [12] = target: Gal3S(b1-3)[Fuc(a1-4)]GlcNAc
# Procedure, shortened: as §1
# [13] = target: Gal3S6S(b1-4)GlcNAc6S
# Procedure, shortened: as §1
# [14] = target: Gal6S(b1-4)GlcNAc
# Procedure, shortened: as §1
# [15] = target: GlcNAc(b1-4)Gal(b1-4)GlcNAc
# Procedure, shortened: as §1
# [16] = target: Man(a1-2)Man(a1-3)[Man(a1-6)]Man(a1-6)[Man(a1-2)Man(a1-3)]Man(b1-4)GlcNAc(b1-4)GlcNAc
# Procedure, shortened: as §1
# [17] = target: Man(a1-3)[Man(a1-6)]Man(a1-6)[Man(a1-3)]Man
# Procedure, shortened: as §1
# [18] = target: Man(a1-3)[Man(a1-6)]Man(b1-4)GlcNAc(b1-4)GlcNAc
# Procedure, shortened: as §1
# [19] = target: Neu5Ac(a2-3)Gal(b1-3)GalNAc
# Procedure, shortened: as §1
# [20] = target: Neu5Ac(a2-3)Gal(b1-3)GalNAc(b1-3)Gal(b1-4)GlcNAc
# Procedure, shortened: as §1
# [21] = target: Neu5Ac(a2-3)Gal(b1-3)GlcNAc
# Procedure, shortened: as §1
# [22] = target: Neu5Ac(a2-3)Gal(b1-3)[Neu5Ac(a2-3)Gal(b1-4)]GlcNAc
# Procedure, shortened: as §1
# [23] = target: Neu5Ac(a2-3)Gal(b1-4)GlcNAc(b1-3)Gal(b1-4)GlcNAc
# Procedure, shortened: as §1
# [24] = target: Neu5Ac(a2-3)Gal(b1-4)[Fuc(a1-3)]GlcNAc6S
# Procedure, shortened: as §1
# [25] = target: Neu5Ac(a2-3)Gal6S(b1-4)[Fuc(a1-3)]GlcNAc
# Procedure, shortened: as §1
# [26] = target: Neu5Ac(a2-3)[GalNAc(b1-4)]Gal(b1-4)Glc
# Procedure, shortened: as §1
# [27] = target: Neu5Ac(a2-8)Neu5Ac(a2-8)Neu5Ac(a2-3)[GalNAc(b1-4)]Gal(b1-4)Glc
# Procedure, shortened: as §1
# [28] = target: Neu5Ac9Ac(a2-6)Gal(b1-4)GlcNAc
# Procedure, shortened: as §1
binder,measurement,setting,value
B1,glycan array binding signal (z-score),[1],-0.36
same,glycan array binding signal (z-score),[2],0.137
same,glycan array binding signal (z-score),[3],-0.145
same,glycan array binding signal (z-score),[4],6.9
same,glycan array binding signal (z-score),[5],8.15
same,glycan array binding signal (z-score),[6],0.48
same,glycan array binding signal (z-score),[7],-0.315
same,glycan array binding signal (z-score),[8],0.942
same,glycan array binding signal (z-score),[9],-0.38
same,glycan array binding signal (z-score),[10],-0.336
same,glycan array binding signal (z-score),[11],-0.333
same,glycan array binding signal (z-score),[12],3.08
same,glycan array binding signal (z-score),[13],4.59
same,glycan array binding signal (z-score),[14],-0.078
same,glycan array binding signal (z-score),[15],0.119
same,glycan array binding signal (z-score),[16],-0.024
same,glycan array binding signal (z-score),[17],-0.198
same,glycan array binding signal (z-score),[18],-0.246
same,glycan array binding signal (z-score),[19],0.005
same,glycan array binding signal (z-score),[20],-0.116
same,glycan array binding signal (z-score),[21],-0.147
same,glycan array binding signal (z-score),[22],-0.044
same,glycan array binding signal (z-score),[23],-0.338
same,glycan array binding signal (z-score),[24],9.18
same,glycan array binding signal (z-score),[25],-0.028
same,glycan array binding signal (z-score),[26],-0.363
same,glycan array binding signal (z-score),[27],-0.314
same,glycan array binding signal (z-score),[28],0.073
